# Data published in PubChem BioAssay (NCI).
# Compounds without any hit were thinned out: in the full panel of roughly 79,000, 15% have a hit. Unmarked numbers belong to inactive results. Activity calls are given as the source filed them. Rule as the data show it: active = growth inhibition above about 70%; inactive = the rest.
# Tests used:
# [1] = NCI Yeast Anticancer Drug Screen. Data for the rad50 strain (AID 155);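 also: 0% = growth of vehicle-only cultures of the same strain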; conditions: S. cerevisiae rad50 strain growth inhibition; at 50.0 µM; active compounds read high
# Summary of the method: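 Vehicle-treated cultures provide the reference for the growth inhibition reported for compound-exposed, repair-deficient yeast.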
# [2] = NCI Yeast Anticancer Drug Screen. Data for the mec2-1 strain (AID 157); conditions: S. cerevisiae mec2-1 strain, at 50.0 µM, active compounds read high
# Summary of the method: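 Using mec2-1 yeast: add compound, measure growth, express inhibition versus vehicle-treated cultures.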
# [3] = NCI Yeast Anticancer Drug Screen. Data for the sgs1 mgt1 strain (AID 161);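 also: 0% = growth of cultures given vehicle only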; conditions: S. cerevisiae sgs1 mgt1 strain, at 50.0 µM, active compounds read high
# Summary of the method: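 Growth of a repair-deficient yeast mutant was monitored after compound treatment and expressed as inhibition relative to vehicle-treated cultures.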
# [4] = NCI Yeast Anticancer Drug Screen. Data for the cln2 rad14 strain (AID 165);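 also: 0% = growth equal to vehicle treated cultures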; conditions: S. cerevisiae cln2 rad14 strain, at 50.0 µM, active compounds read high
# Summary of the method: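 Yeast strain cln2 rad14, bearing defects in cell cycle control and DNA repair, serves as the test system; values reflect growth inhibition compared with vehicle.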
# [5] = NCI Yeast Anticancer Drug Screen. Data for the bub3 strain (AID 167); conditions: S. cerevisiae bub3 mutant strain, at 50.0 µM, active compounds read high
# Summary of the method: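 Mutant yeast screening strain plus compound; vehicle-treated cultures serve as the 0% inhibition reference.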
# [6] = NCI Yeast Anticancer Drug Screen. Data for the mlh1 rad18 strain (AID 175); conditions: S. cerevisiae mlh1 rad18 strain growth inhibition; at 50.0 µM; active compounds read high
# Summary of the method: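 Steps: expose repair-defective yeast to compound; measure growth; express inhibition against vehicle-treated controls.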
SMILES,growth inhibition [1],growth inhibition [2],growth inhibition [3],growth inhibition [4],growth inhibition [5],growth inhibition [6]
O=CC1CCCc2ccccc21 (configuration not stated),17.1%,-20.5%,-0.7%,-5.7%,3.9%,5.6%
COc1ccc([N+](=O)[O-])c2c1CONC2c1c(CO)cnc(C)c1O (configuration not stated),35.1%,-12.2%,27.2%,-22.4%,5.3%,-2.7%
N#CC1=CCc2ccccc2N1C(=O)Oc1ccccc1,58.5%,12.7%,50%,19.4%,64.6%,47.2%
CC(C)(C)C(=O)C1C(=O)c2ccccc2C1=O,50.6%,21.8%,54%,-35.5%,5.95%,31.9%
N#CC(c1ccccc1)N(C(N)=O)c1ccccc1 (configuration not stated),-3.15%,8.5%,8.05%,-2.85%,6.4%,4.2%
CCCCCCCCCCCCCCCC(=O)OCC(O)CO (configuration not stated),-28.4%,-0.35%,-6.25%,-167%,-11%,1.1%
Clc1cccc(Cl)c1C(Nc1ncccn1)Nc1ncccn1,12.2%,14.8%,12.1%,-16.4%,9.6%,20.4%
OC(c1ccccc1)(C(F)(F)F)C(F)(F)F,3%,5.85%,6.1%,14.3%,9.9%,8.75%
Cn1c(=O)c2c(nc(CN3CCOCC3)n2C)n(C)c1=O,-1.35%,-11.2%,3.55%,-25.4%,3.6%,7.2%
N=C(N)SCC(=O)c1ccc([N+](=O)[O-])cc1,-6.65%,4.95%,1.35%,-0.4%,3.85%,5.8%
CC(=O)OCc1ccnc2ccc(OC(C)=O)cc12,0.05%,15.4%,-6.4%,-8.75%,-5.2%,2.75%
CC1=CC(=O)c2ccc(F)cc2C1=O,-11.8%,-3.85%,15%,-2.9%,-7.95%,13.8%
CC(=O)Nc1cc(C)c(C(=O)OC(=O)c2cc(C)c(NC(C)=O)cc2C)cc1C,22.4%,-10.1%,5.1%,-57.6%,-0.85%,6.2%
COc1ccc(CC(N)C(N)=O)cc1 (configuration not stated),-6.25%,-0.65%,-4%,-12%,-0.3%,6.5%
CC(=O)Nc1c(Cl)c(Cl)c2c(c1Cl)Cc1cc([N+](=O)[O-])ccc1-2,9.2%,-12.8%,7.6%,-9.1%,3.15%,2.1%
OC1CCC(C2C3CCCCC3C3CCCCC3C2C2CCC(O)CC2)CC1 (configuration not stated),94.7% (active),98.5% (active),92.5% (active),97.9% (active),97.2% (active),96.8% (active)
CCOC(=O)C1Sc2c(c(=O)n(C)c3ccccc23)C1=O (configuration not stated),34.1%,36.6%,34.1%,40.7%,-8.45%,41.2%
C=CC1=C(C)C2=NC1=CC1=NC(=CC3=C(C)C4=C(O)CC(=C5NC(=C2)C(C)C5CCC(=O)OC)C4=N3)C(CC)=C1C (configuration not stated),8.85%,-1.5%,19.4%,3.65%,-2.05%,22.2%
O=c1[nH]cc(COCCO)c(=O)[nH]1,-20.1%,-2.8%,-19.4%,7.4%,-18%,7.2%
CC(C)(c1ccccc1)C(C)(C)c1nc(-c2ccccc2)cc(-c2ccccc2)n1,-23.4%,4.95%,-4.65%,-95%,-0.95%,-11.8%
CC(=O)CC1=CC(C(C)(C)C)=CC(=O)C1=O,43.1%,26.1%,30.1%,49%,8.6%,49.5%

SMILES,growth inhibition [1],growth inhibition [2],growth inhibition [3],growth inhibition [4],growth inhibition [5],growth inhibition [6]
CN(C)C(=S)S(=O)(=O)c1ccc([N+](=O)[O-])cc1,26.8%,14.7%,23.6%,-7.4%,31.6%,92.3% (active)
Nc1nc(N)nc(-c2cc(Br)c(N)c(Br)c2)n1,-2.55%,-7.45%,0.95%,34.6%,3.3%,-8.25%
CC(C)C1CSC2N1C(=O)C2(OCc1ccccc1)C1CC1 (configuration not stated),3.3%,-22.4%,-3.2%,-16.2%,-20.1%,9.1%
CSc1nc(NC2OCC(OC(C)=O)C(OC(C)=O)C2OC(C)=O)c(N=CC=Nc2c(NC3OCC(OC(C)=O)C(OC(C)=O)C3OC(C)=O)nc(SC)n(C)c2=O)c(=O)n1C (configuration not stated),-4.3%,-4.85%,-19.8%,-16.3%,7.95%,12.4%
CCSc1n[nH]c(=O)nc1NN,-0.35%,-3.85%,-28.4%,-60%,-19.2%,-2.75%
C=CCOC(=O)C1(O)c2ccccc2NC(=S)N1CC=C (configuration not stated),1.35%,7.4%,5.2%,6.9%,10.3%,-0.8%
CN(C)CCC(c1ccccc1)c1ccccc1,-22.4%,-2.85%,13.7%,-13.6%,14.7%,-5.8%
CSc1nnc2c3ccccc3ccn12,4.9%,11.6%,-2.25%,-3.3%,-14.1%,52.5%
NC(=O)Nc1ccccc1,11.4%,-8.6%,-7.55%,-34.5%,-5.2%,14.2%
CCN(CC)CCNc1cc(OC)c(N)c2cccnc12,14.2%,19.9%,-2.7%,-6.75%,46.6%,40.4%
O=C(O)CCCCCCCCC(=O)c1cc(O)ccc1O,-5.3%,42.1%,35.7%,-7.25%,20.4%,7.9%
Cc1cc(C)[n+](C)c(/C=C\c2ccccc2Cl)n1,5.2%,-1.7%,10.6%,15.2%,-2.5%,22.1%
CCCCON1C[C@H](OC(C)=O)C(OC(C)=O)[C@H](OC(C)=O)C1 (some centres not stated),-44.8%,-15.9%,-39.1%,-10.4%,16.9%,-24.6%
CCOc1ccc(C2=NN(CC)C(=O)C(C3C(=O)N(c4ccccc4)N=C3C)C2)cc1 (configuration not stated),4.8%,-7.3%,-0.35%,-30.9%,-22.3%,-10.2%
O=Cc1sccc1NC(=O)c1ccccc1,2.65%,-14.6%,-18%,-18.1%,-7.5%,9.15%
O=C1CSC(c2cccs2)N1CCN1C(=O)CSC1c1cccs1 (configuration not stated),4.65%,-2.1%,-6.2%,-6.75%,1.1%,-0.25%
CC1=NCCN1CCN,20.6%,-17.2%,23.8%,12.9%,13.6%,23.6%
CC12CCC(C/C1=N\O)C2(C)CBr (configuration not stated),13.4%,-2.15%,-4.35%,-1.1%,-2.3%,5.1%
C[N+](C)(C)CCCCCc1c2nc(c(CCCCC[N+](C)(C)C)c3ccc([nH]3)c(CCCCC[N+](C)(C)C)c3ccc([nH]3)c(CCCCC[N+](C)(C)C)c3nc1C=C3)C=C2,19.6%,3.85%,10%,3.8%,26.4%,85.2% (active)
CC(=O)OC(C)C(=O)OCCOc1ccccc1 (configuration not stated),8.7%,-12%,14.3%,-36.6%,-7.3%,-4%
O=C(/C=C/c1ccc(OCCCCCCCCCCOc2ccc(/C=C/C(=O)c3ccc(Cl)cc3)cc2)cc1)c1ccc(Cl)cc1,5.3%,-1.45%,-15.3%,16.1%,22.5%,15.6%
